Experiment [1] in a line: Nuclear factor erythroid 2-related factor 2/antioxidant responsive element (Nrf2/ARE) small molecule agonists: qHTS cell viability counter screen in human keratinocytes (AID 1919968; active means well fitted curve in the direction sought with a large enough effect in the repeat runs; an effect the other way counts as inactive or inconclusive; further: nearly all actives have a fitted effect of over 55% in size). The method, boiled down: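 In human HaCaT keratinocytes stably expressing an ARE-driven luciferase, compound exposure lasted 23 h at 37 C under 5% CO2. Viable cells are quantified with a protease-based fluorogenic reagent (CellTiter-Fluor) read 1 h after addition.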
(qHTS replaces the single test concentration by a dilution series.)

The target of experiment [2] is Gonadotropin-releasing hormone receptor (Homo sapiens) (UniProt P30968). Nature of the experiment: Human gonadotropin-releasing hormone receptor (GnRHR) small molecule agonists, calcium flux assay in GnRHR-HEK293 cells (AID 1920063). Further: nearly all actives have a fitted effect of over 35% in size. The method, boiled down: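 Intracellular calcium rise is the read-out: engineered human GnRHR HEK293 cells, dye-loaded, are exposed to DMSO-dissolved compounds and fluorescence at Ex/Em 480/540 is tracked for 3 min.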

For experiment [3], the target named is KiSS-1 receptor (Homo sapiens) (UniProt Q969F8). Nature of the experiment: Human kisspeptin (KISS1R) small molecule agonists, calcium flux assay in KISS1R-HEK293 cells (AID 1920064; active means well fitted curve in the direction sought with a large enough effect in the repeat runs; an effect the other way counts as inactive or inconclusive). The method, boiled down:
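Concentration-response testing used 15 concentrations in triplicate on human KISS1R-expressing HEK293 cells. Calcium-dependent fluorescence (Ex/Em 480/540) was followed kinetically for 3 min after compound transfer.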
In general terms: A change in cytosolic calcium serves as a functional read-out for many receptors and channels.

A short description of experiment [4]: G protein-coupled receptor (GPCR) small molecule agonists, calcium flux assay: HEK293 wild type cell line counter screen (AID 1920065). The procedure, abridged: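 Fluorescence intensity signals activation. After overnight (18 h) culture and a 1 h calcium dye load at 37 C, compounds are added by pin tool and the plate read at 480/540 nm for 3 min in 1 s steps.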

The nature of experiment [5]: p53 small molecule agonists, cell-based qHTS assay with human liver microsomes: qHTS cell viability counter screen (AID 1963579). Further: nearly all actives have a fitted effect of over 45% in size. The procedure, abridged: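 Cytotoxicity counter screen: p53RE-bla, 4,000 cells/well; 5 h settle, 37 C/5% CO2; cpd + HLM 0.5 mg/mL + NADPH 0.5 mg/mL (final); 16 h, 37 C; CellTiter-Glo, 30 min RT, luminescence.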
Experiment [6] can be described thus: p53 small molecule agonists, cell-based qHTS assay with rat liver microsomes: qHTS cell viability counter screen (AID 1963580). Further: nearly all actives have a fitted effect of over 45% in size. The procedure, abridged:
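Luminescent ATP readout (CellTiter-Glo, 30 min at room temperature) reports viability of p53RE-bla HCT-116 cells after 16 h at 37 C with test compounds under metabolic activation by rat liver microsomes and NADPH at 0.5 mg/mL final each.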

A short description of experiment [7]: p53 small molecule agonists, cell-based qHTS assay: qHTS cell viability counter screen (AID 1963581). Further: nearly all actives have a fitted effect of over 45% in size. The procedure, abridged: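 Luminescence from CellTiter-Glo, reflecting ATP content, serves as the cytotoxicity measure; it is taken after the 2 h reporter substrate step in HCT-116 p53RE-bla cells dosed for 16 h at 37 C.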
The target of experiment [8] is 5-hydroxytryptamine receptor 2A (Homo sapiens) (UniProt P28223). Nature of the experiment: 5-hydroxytryptamine receptor 2A (HTR2A) small molecule antagonists, cell-based qHTS assay (AID 1963586). Further: nearly all actives have a fitted effect of over 45% in size. Further: potency means the concentration at half of the fitted maximal effect. The procedure, abridged: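 CHO cells stably expressing human HTR2A were plated for 18 h at 37 C, then loaded with calcium dye for 1 h. Compounds were preincubated 5 min at room temperature before DOI (4 nM solution) was added. Kinetic fluorescence was read for 3 min.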

The target is the same in experiment [9]. Nature of the experiment: 5-hydroxytryptamine receptor 2A (HTR2A) small molecule agonists, cell-based qHTS assay (AID 1963587). Further: nearly all actives have a fitted effect of over 30% in size. The procedure, abridged:
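HTR2A-CHO cells, plated 18 h at 37 C/5% CO2, dye-loaded 1 h at 37 C; compounds in DMSO added by pin tool (agonist mode). Intracellular calcium flux read as kinetic fluorescence on FDSS over 2 min at 1 s intervals.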

For experiment [10], the target named is Muscarinic acetylcholine receptor M1 (Homo sapiens) (UniProt P11229). Nature of the experiment: Cholinergic receptor muscarinic 1 (CHRM1) small molecule antagonists, cell-based qHTS assay (AID 1963588). Further: nearly all actives have a fitted effect of over 40% in size. The method, boiled down:
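Compounds were tested at 15 concentrations in three independent runs. Dye-loaded CHRM1-CHO cells were exposed 5 min at room temperature before stimulation by acetylcholine added at 50nM. Intracellular calcium was read kinetically on FDSS for 3 min.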

Experiment [11] shares this target. Nature of the experiment: Cholinergic receptor muscarinic 1 (CHRM1) small molecule agonists, cell-based qHTS assay (AID 1963589). Further: nearly all actives have a fitted effect of over 35% in size. The procedure, abridged: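 Fluorescent calcium dye reports M1 activation in stably transfected CHO cells. Compounds, 15 concentrations, added after 1 h dye loading at 37 C; kinetic reading at 1 sec intervals.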
A short description of experiment [12]: cAMP Responsive Elements (CRE) small molecule agonists, cell-based qHTS assay (AID 1963590). The procedure, abridged:
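Compound exposure lasted 3 h at 37 C/5% CO2 in CRE-bla HEK 293T cells grown in assay medium with 10% dialyzed FBS and 25 mM HEPES. Reporter signal came from LiveBLAzer B/G FRET substrate, 2 h, room temperature.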

Experiment [13] can be described thus: cAMP Responsive Elements (CRE) small molecule antagonists, cell-based qHTS assay (AID 1963591; active means well fitted inhibition curve with a large enough effect in the signal ratio in the repeat runs, not every such curve was filed as active; the % refers to the signal ratio; further: potency means the concentration at half of the fitted maximal effect). The method, boiled down: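 Stimulation used NKH477 at a final 0.25 uM for 3 h in compound-treated CRE-bla HEK293T cells, seeded 18 h beforehand. Reporter activity was measured with LiveBLAzer B/G FRET substrate after 2 h at room temperature.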
In experiment [14] the target is Beta-2 adrenergic receptor (Homo sapiens) (UniProt P07550). Nature of the experiment: Adrenergic beta2 receptor (ADRB2) small molecule antagonists, cell-based qHTS assay (AID 1963592). Further: series mostly up to about 92 µM; nearly all actives have a fitted effect of over 50% in size. The method, boiled down:
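Assay format: CHO-ADRB2 cells, 18-20hr seeding at 37C/5% CO2, then compound plus 1nM isoproterenol agonist mix for 0.5hr RT. Homogeneous time-resolved fluorescence cAMP detection after 1hr, expressed as 665/615 nm ratio.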

The target in experiment [15] is D(2) dopamine receptor (Homo sapiens) (UniProt P14416). Nature of the experiment: Dopamine D2 receptor (DRD2) small molecule antagonists, cell-based qHTS assay (AID 1963595; active means well fitted inhibition curve with a large enough effect in the signal ratio in the repeat runs, with a control signal flat; the % refers to the signal ratio). The procedure, abridged:
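Antagonist mode in DRD2-HEK293 cells: after compound addition with 0.1 mM Ro20-1724, cells received quinpirole (12 nM) and NKH477 (200 nM) for 30 min at room temperature; HTRF cAMP read after 1 h detection.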

Experiment [16] in a line: p53 small molecule agonists, cell-based qHTS assay with rat liver microsomes (AID 1963578). The procedure, abridged:
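Cells carrying a p53 response element–beta-lactamase reporter were plated and rested 5 h, then dosed with compound in DMSO plus rat liver microsomes and NADPH, each at 0.5 mg/mL final. After 16 h at 37 C, LiveBLAzer substrate was added for 2 h.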

The nature of experiment [17]: p53 small molecule agonists, cell-based qHTS assay (AID 1963582; active means well fitted activation curve with a large enough effect in the signal ratio in the repeat runs, not every such curve was filed as active; the % refers to the signal ratio). The procedure, abridged: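 After plating, p53RE-bla cells sat 5 h in the incubator; compounds or DMSO vehicle were pinned in; a 16 h incubation at 37 C followed; FRET substrate was added and, 2 h later at RT, fluorescence was measured.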
In experiment [18] the target is Beta-2 adrenergic receptor (Homo sapiens) (UniProt P07550). Nature of the experiment: Adrenergic beta2 receptor (ADRB2) small molecule agonists, cell-based qHTS assay (AID 1963593).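 Further: CHO cells stably overexpressing human ADRB2.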 The procedure, abridged:
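CHO cells stably over-expressing ADRB2 were plated overnight at 37C, then dosed with compounds plus a stimulation mix containing 100uM IBMX and 25uM Ro-20-1724 for 0.5hr at room temperature. cAMP was measured by HTRF competition, 1hr.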

For experiment [19], the target named is D(2) dopamine receptor (Homo sapiens) (UniProt P14416). Nature of the experiment: Dopamine D2 receptor (DRD2) small molecule agonists, cell-based qHTS assay (AID 1963594). Further: nearly all actives have a fitted effect of over 35% in size. The procedure, abridged:
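HEK293 cells stably expressing DRD2 were cultured 24 h at 37 C, then given Ro20-1724 (0.1 mM final) and compounds for 10 min at room temperature. NKH477 (200nM) was then added for 30 min. cAMP was read by HTRF.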

Unmarked numbers belong to inactive results. Inconclusive results are not listed. The source made the active and inactive calls. Unless noted, the call rests on the fitted dose curve.

Chain of Gonadotropin-releasing hormone receptor (Homo sapiens) (P30968 whole entry, looked up): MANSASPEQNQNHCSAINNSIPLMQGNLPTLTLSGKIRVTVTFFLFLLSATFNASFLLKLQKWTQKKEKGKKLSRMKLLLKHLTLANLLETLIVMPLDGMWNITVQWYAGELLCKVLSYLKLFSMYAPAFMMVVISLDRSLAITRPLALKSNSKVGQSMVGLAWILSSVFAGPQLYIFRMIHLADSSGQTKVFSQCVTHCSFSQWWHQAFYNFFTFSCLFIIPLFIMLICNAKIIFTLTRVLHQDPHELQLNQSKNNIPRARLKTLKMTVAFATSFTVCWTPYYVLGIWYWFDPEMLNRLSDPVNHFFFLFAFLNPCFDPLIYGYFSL
Chain of KiSS-1 receptor (Homo sapiens) (Q969F8 whole entry, looked up): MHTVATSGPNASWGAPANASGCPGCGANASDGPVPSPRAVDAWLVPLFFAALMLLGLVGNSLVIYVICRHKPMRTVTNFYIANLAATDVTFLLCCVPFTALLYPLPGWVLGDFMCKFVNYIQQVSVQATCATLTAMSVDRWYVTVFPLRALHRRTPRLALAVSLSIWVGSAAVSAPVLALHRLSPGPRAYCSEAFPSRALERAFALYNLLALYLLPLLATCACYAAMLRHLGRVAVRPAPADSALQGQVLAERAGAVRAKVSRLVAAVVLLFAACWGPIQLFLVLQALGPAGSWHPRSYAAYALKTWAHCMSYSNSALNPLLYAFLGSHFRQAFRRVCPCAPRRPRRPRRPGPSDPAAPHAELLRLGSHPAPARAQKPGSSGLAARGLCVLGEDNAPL
Chain of D(2) dopamine receptor (Homo sapiens) (P14416 whole entry, looked up): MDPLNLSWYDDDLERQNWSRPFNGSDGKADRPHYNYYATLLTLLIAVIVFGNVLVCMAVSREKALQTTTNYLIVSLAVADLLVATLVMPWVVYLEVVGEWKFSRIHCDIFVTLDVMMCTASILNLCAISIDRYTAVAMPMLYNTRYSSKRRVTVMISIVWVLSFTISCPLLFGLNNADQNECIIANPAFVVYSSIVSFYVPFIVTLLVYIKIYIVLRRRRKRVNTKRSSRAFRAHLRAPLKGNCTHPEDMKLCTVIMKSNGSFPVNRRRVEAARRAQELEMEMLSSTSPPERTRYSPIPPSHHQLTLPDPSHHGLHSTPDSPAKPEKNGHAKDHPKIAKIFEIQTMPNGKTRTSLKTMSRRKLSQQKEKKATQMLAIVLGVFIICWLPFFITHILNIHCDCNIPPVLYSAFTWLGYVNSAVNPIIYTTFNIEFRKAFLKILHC
Chain of Muscarinic acetylcholine receptor M1 (Homo sapiens) (P11229 whole entry, looked up): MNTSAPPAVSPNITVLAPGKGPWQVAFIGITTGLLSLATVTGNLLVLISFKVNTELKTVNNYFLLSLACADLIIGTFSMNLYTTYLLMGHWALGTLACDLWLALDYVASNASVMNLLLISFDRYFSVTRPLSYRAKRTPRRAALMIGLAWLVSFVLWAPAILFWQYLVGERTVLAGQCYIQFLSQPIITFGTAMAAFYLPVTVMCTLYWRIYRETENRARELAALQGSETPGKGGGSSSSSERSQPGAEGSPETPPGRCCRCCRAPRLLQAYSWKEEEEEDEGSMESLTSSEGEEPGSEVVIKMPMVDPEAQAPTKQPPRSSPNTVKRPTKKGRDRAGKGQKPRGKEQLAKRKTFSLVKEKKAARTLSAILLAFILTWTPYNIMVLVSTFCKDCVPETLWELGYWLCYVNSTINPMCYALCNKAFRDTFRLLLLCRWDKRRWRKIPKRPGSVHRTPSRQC
Chain of Beta-2 adrenergic receptor (Homo sapiens) (P07550 whole entry, looked up): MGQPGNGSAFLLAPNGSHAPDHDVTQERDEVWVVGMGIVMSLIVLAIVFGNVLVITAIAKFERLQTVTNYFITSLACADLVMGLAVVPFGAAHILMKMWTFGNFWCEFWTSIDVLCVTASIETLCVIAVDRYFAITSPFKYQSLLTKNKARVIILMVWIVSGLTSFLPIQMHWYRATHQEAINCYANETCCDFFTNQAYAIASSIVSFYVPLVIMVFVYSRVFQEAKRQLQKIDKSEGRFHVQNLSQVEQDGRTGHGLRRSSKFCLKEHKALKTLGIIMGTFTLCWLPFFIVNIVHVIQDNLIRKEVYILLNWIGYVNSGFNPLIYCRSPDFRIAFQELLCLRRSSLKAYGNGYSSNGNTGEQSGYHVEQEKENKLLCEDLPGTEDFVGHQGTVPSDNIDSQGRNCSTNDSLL
Chain of 5-hydroxytryptamine receptor 2A (Homo sapiens) (P28223 whole entry, looked up): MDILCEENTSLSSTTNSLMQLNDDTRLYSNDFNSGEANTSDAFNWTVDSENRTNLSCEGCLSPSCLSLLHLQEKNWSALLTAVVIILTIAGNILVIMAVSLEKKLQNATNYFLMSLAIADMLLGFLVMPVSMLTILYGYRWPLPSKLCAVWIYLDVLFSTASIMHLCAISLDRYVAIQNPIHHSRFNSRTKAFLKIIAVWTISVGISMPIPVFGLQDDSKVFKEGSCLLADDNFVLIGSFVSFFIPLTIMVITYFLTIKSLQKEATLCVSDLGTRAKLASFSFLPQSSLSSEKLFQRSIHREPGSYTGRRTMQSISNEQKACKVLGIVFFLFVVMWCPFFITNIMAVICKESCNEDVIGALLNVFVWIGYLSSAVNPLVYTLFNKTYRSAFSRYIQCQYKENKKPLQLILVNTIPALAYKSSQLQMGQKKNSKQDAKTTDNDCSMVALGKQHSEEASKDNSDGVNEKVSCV

Regarding `COc1ccc(CCN(C)CCCN2CCc3cc(OC)c(OC)cc3CC2=O)cc1OC`, the Potency entry in experiment [1], in experiment [2], in experiment [3], in [4], in experiment [5] and in experiment [6] was “inactive” throughout. Also, the Potency result in experiment [7], in experiment [8], in [9], in experiment [10], in [11] and in experiment [12] was “inactive” each time. Moreover, the Potency result in experiment [13], in [14] and in experiment [15] was “inactive” each time.

As to `CCCCCC(CO)CCC` (configuration not stated), the Potency result in experiment [1], in experiment [2], in [3], in [4], in experiment [16] and in experiment [5] was “inactive” throughout. Besides, the Potency entry in [6], in experiment [17], in experiment [10], in experiment [13], in [14] and in experiment [18] was “inactive” each time. The Potency entry in experiment [19] and in experiment [15] was “inactive” in each case.

Take `OCCCCCO`: the Potency result in [1], in [2], in [3], in experiment [4], in [16] and in [5] was “inactive” in each case. For the same molecule, the Potency result in [7], in experiment [17], in experiment [8], in [10], in [11] and in experiment [12] was “inactive” in each case. Moreover, the Potency result in experiment [13], in experiment [14], in experiment [18] and in experiment [15] was “inactive” throughout.

For the molecule `c1ccc(B(c2ccccc2)c2ccccc2)cc1`, the Potency entry in experiment [1], in experiment [2], in experiment [3], in [4], in experiment [16] and in experiment [6] was “inactive” in each case. Further, the Potency entry in experiment [7], in experiment [17], in experiment [9], in experiment [10], in experiment [11] and in [12] was “inactive” each time. The Potency result in experiment [14] and in experiment [15] was “inactive” in each case. Also, the Potency in experiment [13] is 28.5 µM (active).

Regarding `CCS(=O)(=O)c1ccc(OC)c(C(=O)OC)c1`, the Potency result in experiment [1], in [2], in experiment [3], in [4], in [16] and in [6] was “inactive” throughout. Moreover, the Potency entry in experiment [7], in experiment [17], in experiment [8], in [9], in experiment [12] and in experiment [13] was “inactive” in each case. The Potency result in experiment [14], in experiment [18], in [19] and in experiment [15] was “inactive” throughout.

In the case of `c1ccc2occc2c1`, the Potency entry in experiment [1], in [2], in experiment [3], in experiment [4], in experiment [16] and in experiment [9] was “inactive” each time. Also, the Potency entry in [10], in experiment [12], in experiment [13] and in [15] was “inactive” in each case. For the same molecule, in experiment [8], the Potency was 375 nM (active).

As for `C=CC(C)(CCC=C(C)C)OC(=O)CC(C)C` (configuration not stated), the Potency result in experiment [1], in experiment [2], in [3], in experiment [4], in [5] and in [6] was “inactive” in each case. Moreover, the Potency entry in experiment [7], in experiment [8], in [9], in experiment [10], in experiment [11] and in experiment [12] was “inactive” throughout. The Potency result in experiment [13], in experiment [19] and in experiment [15] was “inactive” each time.

These data come from PubChem BioAssay (Tox21).
